# In the antibiotic and cytotoxicity screens of Wong et al. (2023):
# Hit rate of the full screen: of about 39,000 compounds, about 3,300 (8.5%) were called active. The entries come from a sample that favours actives as a whole.
# Tested on: HepG2
# Assay: cytotoxicity call (relative viability < 0.9)
# Conditions: 10 µM
row,SMILES,cytotoxicity call
1,NC[C@H](c1ccco1)N1CCCCCC1,inactive
2,C[C@@H]1CN([C@H](C)CO)C(=O)c2cc(NS(=O)(=O)c3ccc(F)cc3)ccc2O[C@@H](C)CCCCO[C@H]1CN(C)Cc1ccc(C(F)(F)F)cc1,inactive
3,Cc1noc(C)c1S(=O)(=O)Nc1ccc2c(c1)CC(=O)N([C@H](C)CO)C[C@@H](C)[C@@H](CN(C)Cc1ccc(Oc3ccccc3)cc1)O2,inactive
4,C[C@H]1CN([C@@H](C)CO)C(=O)c2cc(NC(=O)Cc3ccccc3)ccc2O[C@@H]1CN(C)Cc1ccc(Oc2ccccc2)cc1,active
5,C[C@@H]1CN([C@@H](C)CO)C(=O)c2cc(C#CCN(C)C)cnc2O[C@@H]1CN(C)C(=O)Nc1ccccc1F,inactive
6,c1ccc(Nc2nc3c(ccc4ccccc43)s2)cc1,active
7,C[C@H]1CCCCO[C@H](CN(C)C(=O)Nc2ccc(C(F)(F)F)cc2)[C@@H](C)CN([C@@H](C)CO)C(=O)c2cc(NS(=O)(=O)c3ccc(F)cc3)ccc2O1,active
8,COc1cc(-c2coc3cc(O[C@@H]4O[C@H](CO)[C@@H](O)[C@H](O)[C@H]4O)c(OC)c(O)c3c2=O)cc(O)c1OC,inactive
9,O=C(C[C@H]1C[C@H]2c3cc(NC(=O)Nc4ccc(C(F)(F)F)cc4)ccc3O[C@H]2[C@H](CO)O1)NCCc1ccccc1,inactive
10,Cc1noc(C)c1NC(=O)Nc1cccc2c1O[C@@H](CN(C)S(=O)(=O)c1ccccc1)[C@@H](C)CN([C@@H](C)CO)C2=O,inactive
11,COc1ccc(/C=C/CN2CCC(C(=O)N[C@@H](c3ccc(-c4ccccc4)cc3)c3cnccn3)CC2)cc1,active
12,N[C@@H]1CC[C@@H](c2ccc(Cl)c(Cl)c2)c2ccccc21,active
13,COCC(=O)Nc1ccc2c(c1)[C@@H]1C[C@H](CC(=O)N3CCOCC3)O[C@H](CO)[C@@H]1O2,inactive
14,C[C@H]1CN([C@@H](C)CO)C(=O)c2cc(NC(=O)Nc3ccc(C(F)(F)F)cc3)ccc2O[C@@H]1CN(C)S(C)(=O)=O,inactive
15,COc1ccc(NC(=O)Nc2ccc3c(c2)C(=O)N([C@H](C)CO)C[C@@H](C)[C@@H](CN(C)Cc2ccccc2)OCCCC[C@H](C)O3)cc1,inactive
16,C[C@@H]1CCCCO[C@H](CN(C)S(=O)(=O)c2ccc(F)cc2)[C@H](C)CN([C@@H](C)CO)C(=O)c2cc(NC(=O)c3ccccc3)ccc2O1,inactive
17,C[C@H]1CN([C@@H](C)CO)C(=O)Cc2cc(NC(=O)Nc3ccc(C(F)(F)F)cc3)ccc2O[C@@H]1CN(C)Cc1ccc(C(=O)O)cc1,inactive
18,COc1ccc(S(=O)(=O)Nc2ccc3c(c2)CC(=O)N([C@@H](C)CO)C[C@@H](C)[C@@H](CN(C)CC2CC2)O3)cc1,inactive
19,NC(=O)c1ccc([N+](=O)[O-])cc1Cl,inactive
20,CCn1c(C)cn2c3c(=O)n(CCN4CCOCC4)c(=O)n(C)c3nc12,inactive
21,C[C@H](NC(=O)N(C)C[C@H]1OCc2ccccc2-c2c(n(C)c3ccccc23)C(=O)N([C@@H](C)CO)C[C@@H]1C)c1ccccc1,inactive

row,SMILES,cytotoxicity call
1,CN(C)CCCNC(=O)C[C@@H]1CC[C@H]2[C@@H](COC[C@@H](O)CN2S(=O)(=O)c2ccc(F)cc2)O1,inactive
2,COCC#Cc1cnc2c(c1)C(=O)N([C@@H](C)CO)C[C@H](C)[C@@H](CN(C)C(=O)c1cnccn1)O2,inactive
3,C[C@H](CO)N1C[C@H](C)[C@H](CN(C)S(=O)(=O)c2cn(C)cn2)Oc2c(NC(=O)Nc3ccc(F)cc3)cccc2C1=O,inactive
4,COCC#Cc1ccc2c(c1)O[C@@H](CN(C)S(=O)(=O)c1ccc(OC)cc1)[C@H](C)CN([C@H](C)CO)S2(=O)=O,inactive
5,C[C@@H]1CN([C@H](C)CO)C(=O)Cc2cc(NC(=O)Nc3ccc(C(F)(F)F)cc3)ccc2O[C@H]1CN(C)Cc1ccc(C(=O)Nc2ccccc2N)cc1,inactive
6,C[C@H]1CN([C@@H](C)CO)C(=O)Cc2cc(NS(C)(=O)=O)ccc2O[C@@H]1CN(C)C(=O)Nc1ccccc1,inactive
7,O=c1/c(=C\c2ccc(F)cc2)sc2n1CCN=2,inactive
8,C[C@@H]1CN([C@@H](C)CO)C(=O)Cc2cc(NC(=O)C3CC3)ccc2O[C@@H]1CN(C)C(=O)Nc1ccccc1,inactive
9,C[C@H](CO)N1C[C@H](C)[C@H](CN(C)C(=O)Nc2cccc3ccccc23)Oc2ccc(NS(=O)(=O)c3cccs3)cc2CC1=O,inactive
10,C[C@@H]1CCCCO[C@@H](CN(C)C(=O)c2ccccc2)[C@H](C)CN([C@@H](C)CO)C(=O)c2cc(NS(=O)(=O)c3ccccc3)ccc2O1,inactive
11,Cc1ccc(S(=O)(=O)Nc2ccc3c(c2)C(=O)N([C@H](C)CO)C[C@@H](C)[C@H](CN(C)C(=O)c2ccccc2)OCCCC[C@@H](C)O3)cc1,inactive
12,Cc1noc(C)c1NC(=O)Nc1ccc2c(c1)C(=O)N([C@H](C)CO)C[C@H](C)[C@H](CN(C)C(=O)Nc1ccc(C(F)(F)F)cc1)OCCCC[C@H](C)O2,inactive
13,C[C@@H]1CN([C@H](C)CO)C(=O)c2cc(NC(=O)Nc3ccccc3)ccc2O[C@@H]1CN(C)Cc1ccc(C(=O)Nc2ccccc2N)cc1,inactive
14,C[C@@H]1CN([C@@H](C)CO)C(=O)Cc2cc(NC(=O)Cc3ccccc3)ccc2O[C@@H]1CN(C)Cc1ccc(C(F)(F)F)cc1,active
15,C[C@H]1CN([C@@H](C)CO)C(=O)c2cc(NC(=O)Nc3ccc(F)cc3)ccc2O[C@H]1CN(C)Cc1ccc(Oc2ccccc2)cc1,inactive
16,C[C@@H]1CCCCO[C@H](CN(C)Cc2ccc(C(F)(F)F)cc2)[C@@H](C)CN([C@@H](C)CO)C(=O)c2cc(NS(=O)(=O)c3cccs3)ccc2O1,inactive
17,Cn1c(=O)c2[nH]c(Br)nc2n(C)c1=O [listing 1 of 2 here],inactive
18,CN(C)c1ccc(O)c2c1C[C@@H]1C[C@@H]3[C@@H](N(C)C)C(=O)C(C(N)=O)=C(O)[C@]3(O)C(=O)[C@H]1C2=O,inactive
19,C[C@@H]1CN([C@H](C)CO)C(=O)Cc2cc(NC(=O)Nc3cccc4ccccc34)ccc2O[C@H]1CN(C)Cc1ccc2c(c1)OCO2,inactive
20,C[C@H]1CN([C@@H](C)CO)C(=O)c2cc(NC(=O)Nc3ccc(F)cc3)ccc2O[C@H]1CN(C)CC1CCCCC1,inactive
21,C[C@@H]1CN([C@H](C)CO)C(=O)c2cc(NC(=O)Nc3cccc4ccccc34)ccc2O[C@@H]1CN(C)CC1CCCCC1,active

row,SMILES,cytotoxicity call
1,C[C@@H]1CN([C@H](C)CO)C(=O)c2cc(C#CC3(O)CCCC3)cnc2O[C@@H]1CN(C)S(=O)(=O)c1ccc(F)cc1,inactive
2,C[C@@H]1CN([C@@H](C)CO)C(=O)c2cc(NC(=O)CCCN(C)C)ccc2O[C@H]1CN(C)S(=O)(=O)c1ccc(F)cc1,inactive
3,Cc1ccc(S(=O)(=O)N(C)C[C@H]2Oc3ccc(NS(=O)(=O)c4cn(C)cn4)cc3C(=O)N([C@H](C)CO)C[C@H]2C)cc1,inactive
4,C[C@H]1CN([C@@H](C)CO)C(=O)c2cc(NC(=O)Nc3ccc(F)cc3)ccc2O[C@@H]1CN(C)C(=O)Nc1ccc(C(F)(F)F)cc1,inactive
5,COc1ccc(S(=O)(=O)N(C)C[C@H]2Oc3c(NC(=O)Nc4cccc5ccccc45)cccc3C(=O)N([C@@H](C)CO)C[C@@H]2C)cc1,active
6,Cn1c(=O)c2[nH]c(Br)nc2n(C)c1=O [listing 2 of 2 here],inactive
7,O=C(C[C@H]1CC[C@@H]2[C@H](COC[C@@H](O)CN2C(=O)Nc2cc(Cl)cc(Cl)c2)O1)N1CCOCC1,inactive
8,O=C(OC(C(F)(F)F)C(F)(F)F)N1CCN(Cc2ccc(C(F)(F)F)cc2N2CCCC2)CC1,inactive
9,C[C@H]1CCCCO[C@@H](CN(C)C(=O)Nc2ccc(C(F)(F)F)cc2)[C@@H](C)CN([C@@H](C)CO)C(=O)c2cc(NS(=O)(=O)c3ccccc3)ccc2O1,active
10,C[C@H]1CN([C@@H](C)CO)C(=O)Cc2cc(NC(=O)CCCCCC(=O)Nc3ccccc3N)ccc2O[C@@H]1CN(C)C(=O)Nc1cccc2ccccc12,inactive
11,C[C@H](CO)N1C[C@H](C)[C@H](CN(C)C(=O)Nc2ccc(C(F)(F)F)cc2)OCCCC[C@H](C)Oc2ccc(NC(=O)CCC(F)(F)F)cc2C1=O,inactive
12,O=C1O[C@H](c2ccccc2)[C@H](c2ccccc2)N2[C@H]1[C@@H](C(=O)O)[C@]1(C(=O)Nc3ccc(C#CC4(O)CCCCCC4)cc31)[C@H]2c1ccccc1OCCO,inactive
13,COc1ccc(S(=O)(=O)Nc2cccc3c2O[C@H](CN(C)C(=O)Nc2c(C)noc2C)[C@@H](C)CN([C@H](C)CO)C3=O)cc1,active
14,C[C@H]1CN([C@@H](C)CO)C(=O)Cc2cc(NC(=O)Nc3ccc(C(F)(F)F)cc3)ccc2O[C@H]1CN(C)S(=O)(=O)c1ccc(Cl)cc1,active
15,CO[C@@H](C(=O)N(C)C[C@@H]1OCc2ccccc2-c2c(n(C)c3ccccc23)C(=O)N([C@@H](C)CO)C[C@H]1C)c1ccccc1,inactive
16,C[C@@H]1CN([C@@H](C)CO)C(=O)c2cccc(NC(=O)c3cnccn3)c2O[C@H]1CN(C)C(=O)Nc1ccc2c(c1)OCO2,inactive
17,Cc1ccc(S(=O)(=O)Nc2ccc3c(c2)CC(=O)N([C@H](C)CO)C[C@H](C)[C@H](CN(C)Cc2ccc(Cl)c(Cl)c2)O3)cc1,active
18,CC(C)(C)[S@](=O)N1Cc2cc(C(=O)N3CCc4ccccc4C3)nc(-c3cccc(-c4cncnc4)c3)c2[C@@H]1CCO,inactive
19,C[C@@H]1CN([C@H](C)CO)C(=O)Cc2cc(NS(=O)(=O)c3cn(C)cn3)ccc2O[C@@H]1CN(C)Cc1ccc2c(c1)OCO2,inactive
